# Measurements: PubChem BioAssay (Tox21)
# Where “and” joins values, the source holds several entries; their conditions need not be identical. Identical values can stand only once. Inconclusive results are not listed. Entries that show only a call come without a potency. More than one record can exist for a structure, and the calls need not agree. Calls of active or inactive are those of the source. Calls come from the whole dose curve; as a rule, active = well fitted curve in the direction sought with a large enough effect in the repeat runs; inconclusive = weak or mixed curves; inactive = no such curve, though single readings can be large; an effect the other way counts as inactive or inconclusive.
# Test: A CellTox Green Cytotoxicity Assay to monitor cytotoxicity in HepG2 cells - 32 hour (AID 1224883); note: nearly all actives have a fitted effect of over 50% in size; note: potency is the fitted concentration of half-maximal effect
# Conditions: CellTox Green fluorescence; series mostly up to 76.8 µM; cytotoxicity increase: at the top concentration
# Procedure, shortened: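 Real-time, homogeneous cytotoxicity readout: dead-cell DNA staining by CellTox Green in HepG2 monolayers, fluorescence measured at timed intervals up to 40 h of continuous compound exposure.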
Compound,Potency,cytotoxicity increase
CCCCCCCCCCCCOCC1CO1 (stereo not drawn),inactive,–
CC(C)n1c(/C=C/[C@@H](O)C[C@@H](O)CC(=O)O)c(-c2ccc(F)cc2)c2ccccc21,4.36 µM (active) and 9.52 µM (active),–
NC(=O)NNc1ccccc1,inactive,–
O=C(c1cc(O)c(O)c(O)c1)c1ccc(O)c(O)c1O,inactive,–
O=C(Oc1ccccc1)c1ccc(O)cc1,–,18.3% (inactive)
CCc1ccccc1O,inactive,–
Cc1cc(O)cc(C)c1Cl,–,17.2% [at 35.3 µM] (inactive)
CCOC(=O)/C=C\C(=O)OCC,–,-7.15% (inactive)
CC1=C(CC(=O)O)c2cc(F)ccc2/C1=C\c1ccc(S(C)=O)cc1 (stereo not drawn),inactive,–
Nc1cc(-c2ccncc2)c[nH]c1=O,inactive,–
CCCCCCCCCCC=CC1CC(=O)OC1=O (stereo not drawn),–,15.8% (inactive)
C=CC(=O)OCCCCCCCC(C)C,inactive,–
CCCCOCCOCCOC(=O)CCCCC(=O)OCCOCCOCCCC,inactive,–
O=C(O)c1ccc([N+](=O)[O-])cc1,inactive,–
CC1(C)CC(N=C=O)CC(C)(CN=C=O)C1 (stereo not drawn),inactive,–
NC(=O)/N=N/C(N)=O,inactive,–
CNC[C@H](O)[C@@H](O)[C@H](O)[C@H](O)CO,inactive,–
CC(=O)Nc1ccc(C(=O)O)cc1,inactive,–
O=C1O[C@H](CO)[C@@H](O)[C@H](O)[C@H]1O,inactive,–
C=C(C)C(=O)OCCCCCC,inactive,–

# Test: A CellTox Green Cytotoxicity Assay to monitor cytotoxicity in HEK293 cells - 8 hour (AID 1224884); note: nearly all actives have a fitted effect of over 35% in size; note: potency is the fitted concentration of half-maximal effect
# Conditions: CellTox Green fluorescence; series mostly up to 76.8 µM; cytotoxicity increase: at the top concentration
# Procedure, shortened: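 Cytotoxicity was tracked continuously in HEK293 cells by a DNA-binding dye excluded from viable cells. Compounds were transferred in DMSO 5 h after seeding; fluorescence was recorded at intervals up to 40 h.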
Compound,Potency,cytotoxicity increase
CC1=C(/C=C/C(C)=C/C=C/C(C)=C/CO)C(C)(C)CCC1,inactive,–
COC(=O)c1ccccc1O,inactive,–
Oc1ccc2ccccc2c1N=Nc1ccccc1,inactive,–
C[C@@H](O)[C@H]1C(=O)N2C(C(=O)O)=C(S[C@@H]3CN[C@H](C(=O)N(C)C)C3)[C@H](C)[C@H]12,inactive,–
C=C1CC[C@H](O)CC1=C/C=C1\CCC[C@]2(C)[C@@H]([C@H](C)/C=C/[C@H](C)C(C)C)CC[C@@H]12,inactive,–
CCc1ccc(O)cc1,inactive,–
COC(=O)c1ccc(C(=O)OC)cc1,inactive,–
OCC#CCO,inactive,–
CN(C)c1cccc(O)c1,inactive,–
COCC(=O)O,inactive,–
CC1=CC[C@H]2C[C@@H]1C2(C)C,inactive,–
CC(C)(C)C1CCC(O)CC1 (stereo not drawn),inactive,–
O=S(=O)(O)c1cc(S(=O)(=O)O)c2c(N=Nc3ccccc3)c(O)ccc2c1,inactive,–
CC#C[C@]1(O)CC[C@H]2[C@@H]3CCC4=CC(=O)CCC4=C3[C@@H](c3ccc(N(C)C)cc3)C[C@@]21C,inactive,–
S=c1nc[nH]c2nc[nH]c12,inactive,–
O=C(Cl)c1c(Cl)c(Cl)c(C(=O)Cl)c(Cl)c1Cl,inactive,–
Nc1nc2ncc(CNc3ccc(C(=O)N[C@@H](CCC(=O)O)C(=O)O)cc3)nc2c(=O)[nH]1,inactive,–
CC1Cc2ccccc2N1NC(=O)c1ccc(Cl)c(S(N)(=O)=O)c1 (stereo not drawn),inactive,–
C=C(C)C(=O)OCC(CC)(COC(=O)C(=C)C)COC(=O)C(=C)C,inactive and 24.1 µM (active),–
CCCCCCCCCCCCOCC1CO1 (stereo not drawn),inactive,–

Compound,Potency,cytotoxicity increase
CC(C)n1c(/C=C/[C@@H](O)C[C@@H](O)CC(=O)O)c(-c2ccc(F)cc2)c2ccccc21,–,1.09% (inactive)
NC(=O)NNc1ccccc1,inactive,–
O=C(c1cc(O)c(O)c(O)c1)c1ccc(O)c(O)c1O,inactive,–
O=C(Oc1ccccc1)c1ccc(O)cc1,inactive,–
CCc1ccccc1O,inactive,–
Cc1cc(O)cc(C)c1Cl,inactive,–
CCOC(=O)/C=C\C(=O)OCC,inactive,–
CC1=C(CC(=O)O)c2cc(F)ccc2/C1=C\c1ccc(S(C)=O)cc1 (stereo not drawn),inactive,–
Nc1cc(-c2ccncc2)c[nH]c1=O,inactive,–
CCCCCCCCCCC=CC1CC(=O)OC1=O (stereo not drawn),inactive,–
C=CC(=O)OCCCCCCCC(C)C,inactive,–
CCCCOCCOCCOC(=O)CCCCC(=O)OCCOCCOCCCC,inactive,–
O=C(O)c1ccc([N+](=O)[O-])cc1,inactive,–
CC1(C)CC(N=C=O)CC(C)(CN=C=O)C1 (stereo not drawn),inactive,–
NC(=O)/N=N/C(N)=O,inactive,–
CNC[C@H](O)[C@@H](O)[C@H](O)[C@H](O)CO,inactive,–
CC(=O)Nc1ccc(C(=O)O)cc1,–,4.69% [at 35.3 µM] (inactive)
O=C1O[C@H](CO)[C@@H](O)[C@H](O)[C@H]1O,inactive,–
C=C(C)C(=O)OCCCCCC,inactive,–

# Test: qHTS RealTime-Glo MT Cell Viability Assay in HepG2 cells - 16 hour (AID 1224885); note: nearly all actives have a fitted effect of over 50% in size
# Conditions: RealTime-Glo luminescence; series mostly up to 76.8 µM; activity change, negative = cytotoxic: at the top concentration
# Procedure, shortened: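 Cells + NanoLuc/prosubstrate dispensed (600 cells/well) → 5 h at 37 C/5% CO2 → compounds in DMSO transferred → 40 h incubation at 37 C, luminescence read at 0, 8, 16, 24, 32, 40 h.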
Compound,Potency,"activity change, negative = cytotoxic"
CC1=C(/C=C/C(C)=C/C=C/C(C)=C/CO)C(C)(C)CCC1,inactive,–
COC(=O)c1ccccc1O,inactive,–
Oc1ccc2ccccc2c1N=Nc1ccccc1,inactive,–
C[C@@H](O)[C@H]1C(=O)N2C(C(=O)O)=C(S[C@@H]3CN[C@H](C(=O)N(C)C)C3)[C@H](C)[C@H]12,inactive,–
C=C1CC[C@H](O)CC1=C/C=C1\CCC[C@]2(C)[C@@H]([C@H](C)/C=C/[C@H](C)C(C)C)CC[C@@H]12,–,-9.76% (inactive)
CCc1ccc(O)cc1,inactive,–
COC(=O)c1ccc(C(=O)OC)cc1,inactive,–
OCC#CCO,inactive,–
CN(C)c1cccc(O)c1,inactive,–
COCC(=O)O,inactive,–
CC1=CC[C@H]2C[C@@H]1C2(C)C,inactive,–
CC(C)(C)C1CCC(O)CC1 (stereo not drawn),inactive,–
O=S(=O)(O)c1cc(S(=O)(=O)O)c2c(N=Nc3ccccc3)c(O)ccc2c1,–,-18.8% (inactive)
CC#C[C@]1(O)CC[C@H]2[C@@H]3CCC4=CC(=O)CCC4=C3[C@@H](c3ccc(N(C)C)cc3)C[C@@]21C,–,-26.8% [at 35.3 µM] (inactive)
S=c1nc[nH]c2nc[nH]c12,inactive,–
O=C(Cl)c1c(Cl)c(Cl)c(C(=O)Cl)c(Cl)c1Cl,inactive,–
Nc1nc2ncc(CNc3ccc(C(=O)N[C@@H](CCC(=O)O)C(=O)O)cc3)nc2c(=O)[nH]1,inactive,–
CC1Cc2ccccc2N1NC(=O)c1ccc(Cl)c(S(N)(=O)=O)c1 (stereo not drawn),inactive,–
C=C(C)C(=O)OCC(CC)(COC(=O)C(=C)C)COC(=O)C(=C)C,inactive,–
CCCCCCCCCCCCOCC1CO1 (stereo not drawn),inactive,–

Compound,Potency,"activity change, negative = cytotoxic"
CC(C)n1c(/C=C/[C@@H](O)C[C@@H](O)CC(=O)O)c(-c2ccc(F)cc2)c2ccccc21,inactive,–
NC(=O)NNc1ccccc1,inactive,–
O=C(c1cc(O)c(O)c(O)c1)c1ccc(O)c(O)c1O,–,-18.6% [at 35.3 µM] (inactive)
O=C(Oc1ccccc1)c1ccc(O)cc1,inactive,–
CCc1ccccc1O,inactive,–
Cc1cc(O)cc(C)c1Cl,inactive,–
CCOC(=O)/C=C\C(=O)OCC,inactive,–
CC1=C(CC(=O)O)c2cc(F)ccc2/C1=C\c1ccc(S(C)=O)cc1 (stereo not drawn),inactive,–
Nc1cc(-c2ccncc2)c[nH]c1=O,inactive,–
CCCCCCCCCCC=CC1CC(=O)OC1=O (stereo not drawn),inactive,–
C=CC(=O)OCCCCCCCC(C)C,inactive,–
CCCCOCCOCCOC(=O)CCCCC(=O)OCCOCCOCCCC,inactive,–
O=C(O)c1ccc([N+](=O)[O-])cc1,inactive,–
CC1(C)CC(N=C=O)CC(C)(CN=C=O)C1 (stereo not drawn),inactive,–
NC(=O)/N=N/C(N)=O,inactive,–
CNC[C@H](O)[C@@H](O)[C@H](O)[C@H](O)CO,inactive,–
CC(=O)Nc1ccc(C(=O)O)cc1,inactive,–
O=C1O[C@H](CO)[C@@H](O)[C@H](O)[C@H]1O,inactive,–
C=C(C)C(=O)OCCCCCC,inactive,–
